Source: PubChem BioAssay AID1159580 (chemical genetic matrix, 2015)
“And” between values parts separate entries of the source, which are not always exact repeats. Equal values may be shown once. The campaign covered roughly 5,500 compounds. About 2,000 (36%) were called active. Inconclusive results (about 18%) are left out. Rule as the data show it: active = normalized growth mostly below about 0.91 (no sharp cut-off); inconclusive = no clear call, values can overlap the other calls; inactive = mostly above about 0.92. Some of the results follow.

Experiment: chemical genetic growth profiling, strain panel (AID 1159580);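 also: tested at 20 µM; growth read once vehicle control cultures reached saturation at 30 °C; 1 = growth at the plate median or of vehicle wells; lower values mean less growth of the strain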
Settings: S. cerevisiae deletion strains, growth OD

Measured: normalized growth

OCC(O)C(O)C(O)CO (stereo unspecified)
inactive: locus YAL021C, strain ccr4, active compounds read low 1.01 | locus YAL026C, strain drs2, active compounds read low 1.02 and 1.01 | locus YAL030W, strain snc1, active compounds read low 1.03 and 0.992 | locus YBL061C, strain skt5, active compounds read low 1.02 and 0.994 | locus YBR009C, strain hhf1, active compounds read low 1.02 and 0.989 | locus YBR021W, strain FUR4, active compounds read low 1.07 | locus YBR023C, strain chs3, active compounds read low 1.03 and 0.999 | locus YBR171W, strain sec66, active compounds read low 1.06 and 0.99 | locus YBR229C, strain ROT2, active compounds read low 0.964 | locus YBR231C, strain swc5, active compounds read low 1.03 and 0.994 | locus YBR279W, strain paf1, active compounds read low 1.01 and 0.998 | locus YCL011C, strain gbp2, active compounds read low 1.03 and 1.01 | locus YCL016C, strain dcc1, active compounds read low 1.03 and 0.99 | locus YCL029C, strain bik1, active compounds read low 0.985 | locus YCL061C, strain MRC1, active compounds read low 1.03 | locus YCL069W, strain vba3, active compounds read low 1.03 and 0.994 | locus YCR088W, strain abp1, active compounds read low 1.02 and 0.991 | locus YDL005C, strain med2, active compounds read low 1.03 and 0.984 | locus YDL035C, strain GPR1, active compounds read low 1.04 | locus YDL040C, strain nat1, active compounds read low 1.02 and 1 | locus YDL074C, strain BRE1, active compounds read low 1.12 | locus YDL101C, strain DUN1, active compounds read low 0.996 | locus YDL134C, strain PPH21, active compounds read low 1.01 | locus YDL185W, strain tfp1, active compounds read low 0.982 | locus YDL192W, strain arf1, active compounds read low 1.02 | locus YDR001C, strain nth1, active compounds read low 1.02 | locus YDR069C, strain doa4, active compounds read low 1.02 and 0.976 | locus YDR101C, strain arx1, active compounds read low 1.05 | locus YDR137W, strain rgp1, active compounds read low 1.09 and 0.983 | locus YDR159W, strain sac3, active compounds read low 1.03 and 1 | locus YDR162C, strain NBP2, active compounds read low 0.971 | locus YDR195W, strain ref2 1.04 and 0.983 | locus YDR297W, strain sur2, active compounds read low 1.02 and 1.01 | locus YDR318W, strain mcm21, active compounds read low 0.992 | locus YDR334W, strain swr1, active compounds read low 1.02 and 1 | locus YDR335W, strain msn5, active compounds read low 1.02 and 0.999 | locus YDR388W, active compounds read low 0.995 | locus YDR392W, strain spt3, active compounds read low 1.02 and 0.998 | locus YDR502C, strain sam2, active compounds read low 0.995 | locus YEL003W, strain gim4, active compounds read low 1.03 and 1 | locus YEL037C, strain rad23, active compounds read low 1.01 and 1 | locus YEL061C, strain CIN8 (second series), active compounds read low 1.03 and 0.998 | locus YEL061C, strain CIN8, active compounds read low 1.01 | locus YER015W, strain faa2, active compounds read low 1.02 and 1 | locus YER016W, strain bim1, active compounds read low 1.03 and 0.982 | locus YER110C, active compounds read low 0.983 | locus YER111C, strain swi4, active compounds read low 1.05 and 0.999 | locus YER155C, strain BEM2 (second series), active compounds read low 1.05 and 0.987 | locus YER155C, strain BEM2, active compounds read low 1 | locus YER167W, strain BCK2, active compounds read low 1.01 | locus YFR010W, strain ubp6, active compounds read low 1.02 and 1 | locus YGL078C, strain dbp3, active compounds read low 1.01 | locus YGL086W, strain mad1, active compounds read low 1.05 | locus YGL167C, strain pmr1, active compounds read low 1.04 and 1 | locus YGL173C, strain kem1, active compounds read low 1.03 and 0.996 | locus YGL227W, strain vid30, active compounds read low 1.02 and 0.98 | locus YGL240W, strain doc1, active compounds read low 1.03 and 1.01 | locus YGL248W, strain PDE1, active compounds read low 0.999 | locus YGL253W, strain hxk2, active compounds read low 1.02 and 1.01 | locus YGR135W, strain pre9, active compounds read low 0.984 | locus YGR229C, strain SMI1, active compounds read low 1.04 | locus YGR252W, strain gcn5, active compounds read low 1.06 | locus YHR013C, strain ard1, active compounds read low 1.04 and 0.994 | locus YHR027C, strain rpn1, active compounds read low 1.03 and 0.991 | locus YHR030C, strain SLT2, active compounds read low 1.03 and 1.02 | locus YHR079C, strain IRE1 (second series), active compounds read low 0.994 | locus YHR079C, strain IRE1, active compounds read low 1.02 and 1.05 | locus YHR094C, strain hxt1, active compounds read low 0.982 | locus YHR129C, strain ARP1, active compounds read low 1.02 | locus YHR142W, strain chs7, active compounds read low 1.04 and 1.02 | locus YHR200W, strain rpn10, active compounds read low 1 | locus YIL066C, strain RNR3, active compounds read low 1.02 | locus YIL073C, strain SPO22, active compounds read low 1.07 | locus YIL125W, strain kgd1, active compounds read low 0.997 | locus YIR030C, strain dcg1, active compounds read low 1 | locus YJL092W, strain hpr5, active compounds read low 1.03 and 1 | locus YJL095W, strain BCK1 (second series), active compounds read low 1.01 and 0.999 | locus YJL095W, strain BCK1, active compounds read low 1.04 and 1.03 | locus YJL115W, strain asf1, active compounds read low 1.04 and 0.983 | locus YJL129C, strain trk1, active compounds read low 1.05 and 0.992 | locus YJL134W, strain LCB3, active compounds read low 0.993 | locus YJL154C, strain vps35, active compounds read low 1.02 and 0.991 | locus YJL164C, strain tpk1, active compounds read low 1.03 and 0.996 | locus YJL166W, strain qcr8, active compounds read low 1.03 and 1.01 | locus YJL168C, strain set2, active compounds read low 0.998 | locus YJL187C, strain SWE1 (second series), active compounds read low 0.995 | locus YJL187C, strain SWE1, active compounds read low 1.04 and 0.996 | locus YJR043C, strain POL32, active compounds read low 1.05 | locus YJR066W, strain TOR1, active compounds read low 0.962 and 0.981 | locus YKL009W, strain mrt4, active compounds read low 1.06 | locus YKL068W, active compounds read low 0.987 | locus YKL085W, strain MDH1 (second series), active compounds read low 1.01 | locus YKL085W, strain MDH1, active compounds read low 1.01 | locus YKL160W, strain elf1, active compounds read low 1.02 and 0.994 | locus YKL190W, strain CNB1, active compounds read low 0.996 | locus YKR001C, strain vps1, active compounds read low 1.02 | locus YKR026C, strain gcn3, active compounds read low 1.03 and 0.989 | locus YKR091W, strain srl3, active compounds read low 1.02 and 0.991 | locus YLL001W, strain dnm1, active compounds read low 1.03 and 1 | locus YLL026W, active compounds read low 1.03 and 0.991 | locus YLL041C, strain sdh2, active compounds read low 1.02 and 0.993 | locus YLR027C, strain aat2, active compounds read low 1.03 and 0.975 | locus YLR039C, strain RIC1, active compounds read low 1.07 | locus YLR058C, strain SHM2, active compounds read low 1 | locus YLR102C, strain apc9, active compounds read low 0.992 | locus YLR113W, strain HOG1, active compounds read low 1.02 and 1.06 | locus YLR221C, strain rsa3, active compounds read low 1.03 and 0.996 | locus YLR258W, strain gsy2, active compounds read low 1.01 and 1 | locus YLR262C, strain YPT6 (second series), active compounds read low 1.05 and 1.02 | locus YLR262C, strain YPT6, active compounds read low 1.02 | locus YLR268W, strain sec22, active compounds read low 1.03 | locus YLR320W, strain mms22, active compounds read low 1.03 and 1.01 | locus YLR330W, strain CHS5, active compounds read low 1.01 | locus YLR342W, strain FKS1 (second series), active compounds read low 1.16 | locus YLR342W, strain FKS1, active compounds read low 1.03 and 0.995 | locus YLR357W, strain rsc2, active compounds read low 1.06 and 0.993 | locus YLR370C, strain arc18, active compounds read low 1.02 and 0.986 | locus YLR371W, strain rom2, active compounds read low 1 | locus YLR384C, strain iki3, active compounds read low 1.03 and 0.966 | locus YLR418C, strain cdc73, active compounds read low 1.05 | locus YML016C, strain PPZ1, active compounds read low 1 | locus YML032C, strain rad52, active compounds read low 0.996 | locus YML120C, strain ndi1, active compounds read low 1.03 and 1 | locus YML124C, strain tub3, active compounds read low 0.99 | locus YMR058W, strain fet3, active compounds read low 1.02 and 1 | locus YMR078C, strain ctf18, active compounds read low 0.998 | locus YMR125W, strain sto1, active compounds read low 1.02 and 1 | locus YMR129W, active compounds read low 1.03 and 0.992 | locus YMR205C, strain PFK2, active compounds read low 1.05 and 0.988 | locus YMR223W, strain ubp8, active compounds read low 1 | locus YMR231W, strain pep5, active compounds read low 1.01 | locus YMR263W, strain SAP30, active compounds read low 1.01 | locus YMR307W, strain GAS1, active compounds read low 1.2 | locus YNL067W, strain RPL9B, active compounds read low 0.991 | locus YNL071W, strain lat1, active compounds read low 1.02 and 1.01 | locus YNL128W, strain TEP1, active compounds read low 1.02 | locus YNL183C, strain NPR1, active compounds read low 0.969 and 0.984 | locus YNL209W, strain ssb2, active compounds read low 1.01 and 0.988 | locus YNL233W, strain BNI4, active compounds read low 1.02 | locus YNL248C, strain rpa49, active compounds read low 1.03 and 1.02 | locus YNL250W, strain rad50, active compounds read low 1 | locus YNL271C, strain bni1, active compounds read low 1.01 | locus YNL298W, strain CLA4, active compounds read low 1.02 | locus YNL307C, strain MCK1, active compounds read low 0.997 | locus YNL322C, strain KRE1 (second series), active compounds read low 1.03 and 0.99 | locus YNL322C, strain KRE1, active compounds read low 1.01 | locus YNR049C, strain mso1, active compounds read low 1.02 and 0.994 | locus YNR052C, strain pop2, active compounds read low 1.01 | locus YOL012C, strain htz1 0.9 | locus YOL147C, strain pex11, active compounds read low 0.994 | locus YOR001W, strain rrp6, active compounds read low 1.01 and 0.998 | locus YOR061W, strain CKA2, active compounds read low 0.989 | locus YOR069W, strain VPS5, active compounds read low 1.01 | locus YOR070C, strain gyp1, active compounds read low 1.01 and 0.994 | locus YOR080W, strain dia2, active compounds read low 1.03 and 0.985 | locus YOR083W, strain WHI5, active compounds read low 1.01 and 0.997 | locus YOR106W, strain vam3, active compounds read low 1.05 and 0.998 | locus YOR136W, strain idh2, active compounds read low 0.992 | locus YOR144C, strain elg1, active compounds read low 0.989 | locus YOR184W, strain ser1, active compounds read low 1 | locus YOR231W, strain MKK1, active compounds read low 1.03 and 1.05 | locus YOR265W, strain rbl2, active compounds read low 1.03 and 0.995 | locus YOR270C, strain vph1, active compounds read low 1.09 and 1.04 | locus YOR290C, strain snf2, active compounds read low 1.04 and 0.997 | locus YOR316C, strain cot1, active compounds read low 0.989 | locus YPL051W, strain arl3, active compounds read low 1.02 and 0.975 | locus YPL078C, strain atp4, active compounds read low 1.02 and 0.992 | locus YPL106C, strain sse1, active compounds read low 1.03 and 0.946 | locus YPL240C, strain hsp82, active compounds read low 1.02 and 0.997 | locus YPL241C, strain CIN2, active compounds read low 0.997 | locus YPL256C, strain CLN2, active compounds read low 0.996 and 1.06 | locus YPR119W, strain clb2, active compounds read low 1 | locus YPR141C, strain kar3, active compounds read low 0.992 | locus YPR163C, strain tif3, active compounds read low 0.995 | locus YPR167C, strain met16, active compounds read low 1 | strain wtn01, active compounds read low 1.04
